This is an account of results in PubChem BioAssay AID540351 (The Scripps Research Institute Molecular Screening Center, 2011).

Unmarked numbers belong to inactive results. The rule behind the calls is not given here.

The subject of this assay is Imidazoline I2. In words: off-target receptor, channel and CYP panel, profiling panel, selectivity assay for S1P3 agonist project, biochemical, Ricerca HitProfilingScreen, CYP450 (AID 540351). Particulars: Ricerca receptor/enzyme binding panel plus CYP450, Central, at 30 µM, active compounds read high.

By inhibition is commonly meant the drop in the measured response relative to a control, in per cent.

`O=C(c1cc(C2CC2)on1)N(C1CCCCC1)C1CCCCC1`: the inhibition is 23%.
